The panel holds about 79,000 compounds, 15% with a hit somewhere; the sample as a whole holds those more often. Values without a mark were called inactive. Activity calls are given as the source filed them. No stated cut-off is given here; in the data, active means growth inhibition above about 70%; inactive means the rest.
Key:
[1] = NCI Yeast Anticancer Drug Screen. Data for the rad50 strain (AID 155);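 further: 0% = growth of vehicle-only cultures of the same strain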; conditions: S. cerevisiae rad50 strain growth inhibition, hits give high values
Procedure, shortened: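 Relative growth inhibition (compound vs vehicle) was measured in yeast with a defined repair-gene alteration.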

[2] = NCI Yeast Anticancer Drug Screen. Data for the mec2-1 strain (AID 157); conditions: S. cerevisiae mec2-1 strain, hits give high values
Procedure, shortened: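 mec2-1 yeast strain, carrying an alteration in DNA damage repair or cell cycle control, was exposed to compounds; growth inhibition was measured relative to vehicle-treated controls.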

[3] = NCI Yeast Anticancer Drug Screen. Data for the sgs1 mgt1 strain (AID 161);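 further: 0% = growth of cultures given vehicle only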; conditions: S. cerevisiae sgs1 mgt1 strain, hits give high values
Procedure, shortened: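 Compounds are added to genetically altered yeast, and growth is compared with cultures given vehicle alone to give percent inhibition.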

[4] = NCI Yeast Anticancer Drug Screen. Data for the cln2 rad14 strain (AID 165);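 further: 0% = growth equal to vehicle treated cultures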; conditions: S. cerevisiae cln2 rad14 strain, hits give high values
Procedure, shortened: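 Yeast carrying cln2 and rad14 alterations (cell cycle control and DNA damage repair) were exposed to compounds. Growth inhibition was measured against vehicle-treated controls.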

[5] = NCI Yeast Anticancer Drug Screen. Data for the bub3 strain (AID 167); conditions: S. cerevisiae bub3 mutant strain, hits give high values
Procedure, shortened: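 Screening used yeast with an engineered genetic alteration affecting cell cycle control. Compound-exposed cultures were compared with vehicle cultures, and reduced growth was taken as inhibition.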

[6] = NCI Yeast Anticancer Drug Screen. Data for the mlh1 rad18 strain (AID 175); conditions: S. cerevisiae mlh1 rad18 strain growth inhibition, hits give high values
Procedure, shortened: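 Growth inhibition of the yeast strain was measured after compound exposure and expressed relative to vehicle-treated controls. The strain carries defined defects in DNA damage repair.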

[7] = at 5.0 µM (retest, dose inferred, filed as 0.5)
[8] = at 50.0 µM (retest, dose inferred, filed as 5.0)

Row | SMILES | growth inhibition [1, 7] | growth inhibition [1, 8] | growth inhibition ([1]; at 50.0 µM) | growth inhibition [2, 7] | growth inhibition [2, 8] | growth inhibition ([2]; at 50.0 µM) | growth inhibition [3, 7] | growth inhibition [3, 8] | growth inhibition ([3]; at 50.0 µM) | growth inhibition [4, 7] | growth inhibition [4, 8] | growth inhibition ([4]; at 50.0 µM) | growth inhibition [5, 7] | growth inhibition [5, 8] | growth inhibition ([5]; at 50.0 µM) | growth inhibition [6, 7] | growth inhibition [6, 8] | growth inhibition ([6]; at 50.0 µM)
1 | Oc1c(Br)c(Br)c(O)c(Br)c1Br | 12% | 50% | 98.9% (active) | 7% | 33% | 99.2% (active) | 7% | 58% | 94.5% (active) | 5% | 13% | 37.5% | 8% | 42% | 97.8% (active) | 10% | 35% | 98% (active)
2 | CCOc1ccccc1-c1nc2c(s1)C(=O)c1ccccc1C2=O | 87% (active) | 98% (active) | 90% (active) | 100% (active) | 99% (active) | 91.4% (active) | 85% (active) | 98% (active) | 92% (active) | 52% | 98% (active) | 89.9% (active) | 98% (active) | 98% (active) | 92.3% (active) | 94% (active) | 98% (active) | 91.8% (active)
3 | COC(=O)c1cc2c(c(C(=O)OC)c1O)C(=O)C=CC2=O | 2% | 78% (active) | 84.5% (active) | 8% | 95% (active) | 84% (active) | 5% | 80% (active) | 80% (active) | 10% | 95% (active) | 56.3% | -2% | 90% (active) | 69.8% | -28% | 95% (active) | 70.6% (active)
4 | O=C(Cn1cnc2ccc([N+](=O)[O-])cc21)N1CCN(c2ccccc2)CC1 | -2% | -7% | 10.3% | 4% | 8% | 19.6% | -25% | 2% | 12.1% | 7% | -5% | -53.6% | 10% | 7% | -15.4% | -9% | -22% | 0.6%
5 | O=C(NCCCCCCNC(=O)n1cc(F)c(=O)[nH]c1=O)NCCCOCCOCCOCCOCCOCCOCCOCCOCCOCCOCCOCCOCCOCCOCCOCCOCCOCCOCCOCCOCCOCCCNC(=O)C(O)C(O)C(O)C(O)CO (stereo not given) | 6% | 31% | 42.2% | 4% | 60% | 82% (active) | 23% | 87% (active) | 76.8% (active) | 33% | 8% | 24.4% | 11% | 34% | -4.9% | 7% | 35% | -10.8%
6 | CC(C)OC(=O)c1ccc(NCC2=CC(=O)C=CC2=O)cc1Cl | 53% | 99% (active) | 90.7% (active) | 44% | 100% (active) | 92.5% (active) | 55% | 100% (active) | 91.2% (active) | 61% | 100% (active) | 91.2% (active) | 55% | 100% (active) | 88.9% (active) | 46% | 99% (active) | 91.7% (active)
7 | OCc1ccccc1CC(O)(c1ccccc1)c1ccccc1 | -7% | 92% (active) | 97.8% (active) | -8% | 87% (active) | 97.3% (active) | -7% | 94% (active) | 95.8% (active) | -3% | 70% (active) | 75.5% (active) | -19% | 11% | 88.5% (active) | -20% | 90% (active) | 94.4% (active)
8 | Cc1c(C)c2cc3c(=O)ccoc3c(C)c2oc1=O | 32% | 76% (active) | 48.1% | 1% | 38% | 19.6% | -11% | 21% | 30.5% | 8% | 45% | 42% | -1% | 52% | 30.4% | -11% | 68% | 69.6%
9 | C1CCC(OC2CCCCO2)OC1 (stereo not given) | -2% | 76% (active) | 70.3% (active) | -22% | 36% | 21.2% | -11% | 56% | 62.1% | -2% | 66% | 65.2% | -8% | 71% (active) | 77.3% (active) | -9% | 92% (active) | 66%
10 | O=C1OC2(Cc3ccccc31)c1ccccc1-c1ccccc12 | -5% | -1% | 20.8% | -4% | -11% | 25.9% | -6% | 38% | 41% | -5% | -15% | 17.6% | -10% | -7% | 9.45% | -19% | -9% | 27.8%

Source: PubChem BioAssay (NCI)
